Here are results for 14 compounds from the supplement of paper PMC9262897, “Low-cost anti-mycobacterial drug discovery using engineered E. coli” (Nature Communications, 2022).

Structures can show the parent of a compound that is named as a salt. ± gives the standard deviation of the averaged measurements.

The assay relates to E. coli TESEC Alr+ wild-type control. As to the kind of experiment: growth (OD600 after 10 h); higher = more growth (less inhibition). The following applies: compound 0.1 mM; raw OD600 reference: median of DMSO wells 0.241, cell-free background 0.041. Here is the method: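 TESEC Mtb Alr E. coli, or the Alr+ wild-type control, in 384-well plates with Prestwick library compounds at 0.1 mM and 1% DMSO, across arabinose induction levels of 1E3 to 1E7 nM. Growth is read as OD600 after 10 h at 37 °C in triplicate biological replicates.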
For `CC(C)(C)NCC(O)c1ccccc1Cl` (centres undefined) [Tulobuterol], the growth worked out at 0.22 ± 0.005.
The figure for `Clc1ccc(C(OCCN2CCCCC2)c2ccccc2)cc1` (centres undefined) [Cloperastine hydrochloride] is 0.186 ± 0.0072.
The result for `CN(C)C(=O)Oc1cc(OC(=O)N(C)C)cc(C(O)CNC(C)(C)C)c1` (centres undefined) [Bambuterol hydrochloride] reads 0.22 ± 0.0079; that for `C[C@@H]1C[C@@H]([C@H](O)CC2CC(=O)NC(=O)C2)C(=O)[C@@H](C)C1` [Cycloheximide], 0.25 ± 0.014.
The figure for `CC(Cc1ccc(O)cc1)NCC(O)c1cc(O)cc(O)c1` (centres undefined) [Fenoterol hydrobromide] is 0.241 ± 0.0046; for `COc1ccc(CCN)cc1OC` [Homoveratrylamine] it is 0.2134 ± 0.001; for `C(#CCN1CCCC1)CN1CCCC1` [Tremorine dihydrochloride] it is 0.275 ± 0.0094.
`O=C1CC[C@@]2(O)[C@H]3Cc4ccc(O)c5c4[C@@]2(CCN3CC2CC2)[C@H]1O5` [Naltrexone hydrochloride dihydrate] registered a growth of 0.242 ± 0.0065.
The result for `C[N+]1(C)CCCC(OC(=O)C(O)(c2ccccc2)c2ccccc2)C1` (centres undefined) [Mepenzolate bromide] reads 0.235 ± 0.006.
The result for `C1CCc2nnnn2CC1` [Pentylenetetrazole] reads 0.255 ± 0.011; that for `CC(=O)NC1CCSC1=O` (racemic) [N-Acetyl-DL-homocysteine Thiolactone], 0.253 ± 0.013.
Compound `CNC(C)(C)Cc1ccccc1` [Mephentermine hemisulfate] came in with a growth of 0.247 ± 0.0094.
The figure for `N[C@@H]1C[C@H]1c1ccccc1` [Tranylcypromine hydrochloride] is 0.241 ± 0.013; for `CC(NC(C)(C)C)C(=O)c1cccc(Cl)c1` (centres undefined) [Bupropion hydrochloride] it is 0.226 ± 0.0027.
